Source: PubChem
LYPLA2 inh: LYPLA2 (human) inhibition in PME1 counter-screen. 320,000 compounds, 0.38% hits. recombinant LYPLA2, FP-Rh probe fluorescence polarization. inhibition, % at 5.9 µM. O95372;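 active means inhibition above the screen-wide mean plus 3 SD, limit set per campaign, cut at about 26% in these data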;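 further: 0% = LYPLA2 with DMSO and 100% = wells lacking LYPLA2 enzyme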
LYPLA1 inh: counter-screen for PME1 inhibitors: inhibitors of human LYPLA1. O75608. recombinant LYPLA1, FP-Rh probe fluorescence polarization. inhibition, % at 5.9 µM. 320,000 compounds, 0.16% hits. AID 2174;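 active means inhibition above the mean of all tested compounds plus 3 SD, set per campaign, cut at about 14% in these data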;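 further: inhibitors block serine hydrolase probe labeling of LYPLA1 so polarization falls; 0% = enzyme with DMSO and 100% = wells lacking LYPLA1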
PREPL inhibitor: inhibitors of human prolyl oligopeptidase-like enzyme PREPL | Q4J6C6 | AID 2751 | recombinant PREPL, fluorescence polarization activity-based probe | 320,000 compounds, 0.68% hits | inhibition, % at 5.96 µM; in the data active means inhibition above about 43%;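 further: 0% = enzyme with DMSO and 100% = wells lacking enzyme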
Target sequence (Q4J6C6 whole entry, looked up): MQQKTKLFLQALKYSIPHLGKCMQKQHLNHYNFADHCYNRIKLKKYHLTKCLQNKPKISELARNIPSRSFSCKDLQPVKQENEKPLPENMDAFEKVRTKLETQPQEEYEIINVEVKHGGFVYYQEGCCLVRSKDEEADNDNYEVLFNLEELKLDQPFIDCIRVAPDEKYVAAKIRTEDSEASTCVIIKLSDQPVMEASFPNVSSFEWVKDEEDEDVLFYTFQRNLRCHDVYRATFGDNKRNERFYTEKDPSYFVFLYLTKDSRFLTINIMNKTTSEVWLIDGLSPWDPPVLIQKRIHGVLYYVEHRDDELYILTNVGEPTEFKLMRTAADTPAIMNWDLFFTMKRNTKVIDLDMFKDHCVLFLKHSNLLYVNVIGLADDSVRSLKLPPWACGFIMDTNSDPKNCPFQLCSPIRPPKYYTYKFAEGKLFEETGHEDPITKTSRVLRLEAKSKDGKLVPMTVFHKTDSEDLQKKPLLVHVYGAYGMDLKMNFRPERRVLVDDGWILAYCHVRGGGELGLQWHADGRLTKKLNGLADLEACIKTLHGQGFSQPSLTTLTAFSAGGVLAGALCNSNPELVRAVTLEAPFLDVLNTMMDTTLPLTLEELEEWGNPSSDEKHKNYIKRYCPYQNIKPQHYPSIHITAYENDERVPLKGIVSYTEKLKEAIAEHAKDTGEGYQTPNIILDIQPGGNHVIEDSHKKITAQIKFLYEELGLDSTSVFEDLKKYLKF
Fam108B inh: counter-screen for RBBP9 inhibitors: inhibitors of mouse Fam108B. recombinant Fam108B, FP-Rh probe fluorescence polarization. inhibition, % at 9.51 µM. 300,000 compounds, 0.33% hits;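 active means inhibition above the screen mean inhibition plus 3 SD, computed separately per campaign, cut at about 18% in these data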;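 further: inhibitors lower polarization as less probe binds the enzyme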
PME-1 inh: blocks human protein phosphatase methylesterase 1; Q9Y570; recombinant PME-1, FP-Rh probe fluorescence polarization; inhibition, % at 5.9 µM; 320,000 compounds, 0.53% hits;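 active means inhibition above the campaign mean of all compounds plus 3 SD, cut at about 26% in these data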;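 further: competitive labeling of PME-1 active site by serine hydrolase directed probe; 0% = PME-1 with DMSO and 100% = wells lacking PME-1 enzyme; inhibitors block probe labeling so polarization falls and inhibition rises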
LYPLA2 confirm: LYPLA2 (human) inhibition, confirmation counter-screen | shares compounds with LYPLA2 inh | recombinant LYPLA2, FP-Rh probe fluorescence polarization | inhibition, % at 5.9 µM | 1,100 compounds, 72% hits | AID 2232;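 active means mean inhibition across replicates above the hit cutoff set in the primary screen, cut at about 26% in these data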;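 further: blocked labeling of the enzyme by serine hydrolase FP-Rh probe lowers polarization; 0% = enzyme with DMSO and 100% = wells lacking LYPLA2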
LYPLA2 gel ABPP: LYPLA2 (human) inhibition, late stage results. shares compounds with LYPLA2 inh. rhLYPLA2 in mouse brain proteome, gel ABPP FP-Rh. inhibition, % at 20 µM. 150 compounds, 30% hits. AID 652029;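 active means inhibition of LYPLA2 enzyme probe labeling above about 50%, limit read from the data; inactive means inhibition below that limit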;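 further: loss of FP-Rh probe labeling of the LYPLA2 gel band measured as band density; 0% = DMSO only control band and 100% = blank gel background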
An asterisk follows results filed as active; . = no result shown. In the library only some 1.3% were active in any assay of this set; here they are far more common.

SMILES	LYPLA2 inh	LYPLA1 inh	PREPL inhibitor	Fam108B inh	PME-1 inh	LYPLA2 confirm	others
O=[N+]([O-])c1ccc(SCc2c(F)cccc2Cl)nc1	31*	7	27	3	1	38*
Cc1nc(-c2ccc(S(=O)(=O)N3CCCN(CCc4ccccc4)CC3)s2)cs1	61*	8	-16	0	2	68*	LYPLA2 gel ABPP=50*
O=C(Nc1ccc(OC(F)(F)F)cc1)c1ccc(S(=O)(=O)N2CCOCC2)o1	1	0	-12	2	1	.
Cc1cc(C)c2oc(C(=O)N3CCN(C)CC3)cc(=O)c2c1	0	8	-3	-3	1	.
O=C(COc1ncnc2ccccc12)c1ccc(Cl)cc1	29*	-2	20	3	2	24
Cc1ncc([N+](=O)[O-])n1CC(=O)Nc1ccccc1F	28*	-1	1	16	1	27*
O=[N+]([O-])c1ccc(Sc2ccc(Cl)c(Cl)c2)nc1	40*	3	15	4	-1	31*
CCCNC(=O)c1ccc(N2CCC3(CC2)CC(c2ccccc2)=NO3)c([N+](=O)[O-])c1	28*	1	27	0	5	25
Nc1c(-c2n[nH]c(=S)n2-c2ccc(Cl)cc2Cl)cnn1-c1ccccc1	-1	0	-5	3	0	.
Cc1cccc(C)c1NC(=O)COC(=O)c1ccc2c(c1)OCO2	3	-2	7	3	-2	.
O=C1c2ccc(Oc3ccc([N+](=O)[O-])cc3)cc2C(=O)N1CCO	20	0	7	1	0	.
Nc1ccc(N(CCO)CCO)cc1	-3	-1	16	6	11	.
O=C(Nc1ccc(N2CCN(C(=O)c3ccc(Cl)cc3)CC2)cc1)c1cccnc1	48*	5	24	0	-1	41*
N#Cc1ccc(CN2CCN(CC(=O)NCCc3ccc(Cl)cc3Cl)CC2)cc1	27*	-1	22	6	7	17
COc1ccc(N2CCN(C(=O)C3CCN(S(=O)(=O)c4ccc(F)cc4)CC3)CC2)cc1	42*	1	3	-5	42*	45*
O=C(NNc1ccccc1[N+](=O)[O-])Nc1ccccc1	28*	2	15	1	3	17
Cc1cc2c(NC(=O)Nc3ccccc3)cccc2nn1	35*	-5	13	-1	0	36*
O=[N+]([O-])c1cccnc1SCc1c(F)cccc1Cl	32*	2	14	5	0	38*
COc1ccc(-c2cc(C3CCN(c4ccc(C(C)=O)cc4[N+](=O)[O-])CC3)[nH]n2)cc1	37*	-3	23	-8	-5	42*
COc1ccc(-c2nc(CSCC(=O)NC3CCN(Cc4ccccc4)CC3)c(C)o2)cc1OC	-1	-2	4	-1	2	.
Nc1ccc(-c2cnc(-c3ccc(N)cc3)nc2)cc1	-1	-3	-8	-6	10	.
O=C(c1ccncc1)N1CCCC(N2CCN(c3cccc(C(F)(F)F)c3)CC2)C1 (stereo not drawn)	26*	-2	11	0	4	43*
CCCOc1cccc(C2C(C(=O)c3ccc(C)o3)=C(O)C(=O)N2c2nc(C)c(C(C)=O)s2)c1 (stereo not drawn)	-13	-5	2	-4	-14	.
Cc1cc(C)nc(SCc2nnc(SCC(=O)Nc3cc(C(F)(F)F)ccc3Cl)o2)n1	1	2	22	-4	4	.
COc1cc(CO)ccc1OCc1nnnn1-c1ccc(C)cc1	4	-2	10	0	4	.
SMILES	LYPLA2 inh	LYPLA1 inh	PREPL inhibitor	Fam108B inh	PME-1 inh	LYPLA2 confirm	others
COc1cccc(CN2CCN(c3nc4nonc4nc3N3CCCCC3)CC2=O)c1	0	4	5	-1	2	.
CN(Cc1nc(-c2ccccn2)no1)S(=O)(=O)c1ccc(Br)cc1	37*	1	-8	-2	-2	35*
Cc1[nH]c2ccccc2c1/C=N/n1cnnc1	-1	-1	8	2	4	.
CC1CCCN(C(=O)c2ccc(OC3CCN(CCc4ccccc4)CC3)cc2)C1 (stereo not drawn)	41*	1	18	3	2	33*
O=[N+]([O-])c1cc(-n2cnnn2)ccc1N1CCC(Cc2ccccc2)CC1	28*	2	37	7	8	34*
O=C(CCSCc1ccccc1F)NCCc1ccccc1	1	1	-17	1	3	.
CC(C)CC(NC(=O)OC(C)(C)C)C(=O)O (stereo not drawn)	-2	-2	-8	3	-4	.
O=C(COc1ccc(Br)cc1)NNC(=S)NC(=O)c1ccccc1[N+](=O)[O-]	33*	0	6	-1	-6	31*
CC1(C)NC(C)(C)C(O)(C(N)=O)C1=O (stereo not drawn)	27*	2	10	1	5	18
COc1cc(OC)c(NC(=O)Nc2ccc(OC)c(OC)c2)cc1Cl	0	-2	-9	-6	-6	.
O=S(=O)(c1ccc(NC(=S)N2CCN(c3ccccc3F)CC2)cc1)N1CCOCC1	38*	0	4	1	5	30*
Cc1cccnc1NC(=O)C(c1ccccc1)c1ccccc1	27*	0	0	-2	-7	-1
CCn1cc(C(=O)N2CCCC(N3CCN(c4cccc(C(F)(F)F)c4)CC3)C2)cn1 (stereo not drawn)	32*	6	2	3	-5	22
O=C1CCCN1CCCNc1ncnc2c1cnn2-c1ccc(Cl)cc1	30*	4	11	-5	-9	29*
CCOC(=O)CSc1nnc(CSc2nc3sc4c(c3c(=O)[nH]2)CCC4)n1-c1ccccc1	57*	6	23	10	0	51*
COc1ccc(-c2cc(C3CCN(C(=O)OC(C)(C)C)CC3)[nH]n2)cc1	27*	6	12	1	-3	18
CCOc1ccc(S(=O)(=O)N2CCC(C(=O)NCCc3ccc(S(N)(=O)=O)cc3)CC2)cc1	-2	3	0	-3	4	.
Cc1ccc(F)cc1CNC(=O)c1cc(COc2ccc3ncccc3c2)on1	46*	2	-2	0	-1	54*	LYPLA2 gel ABPP=31
CSc1ncccc1C(=O)NC(C)C1CC2CCC1C2 (stereo not drawn)	0	0	1	0	0	.
Cc1ccc(C(=O)Nc2ccc(Cl)cc2C)c(Cl)c1	-7	0	0	6	1	.
CCOC(=O)/C(=C\C=C\N1CCOCC1)C(C)=O	2	-4	-1	-5	-3	.
